Our source for the growth values is PubChem BioAssay (NCI).

Where “and” joins values, the source holds several entries; their conditions need not be identical. Equal entries are not always repeated. Compounds without any hit were thinned out: in the full panel of roughly 83,000, 20% have a hit.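 Treatment: one concentration, 48 hours, 96-well format. Scoring: percent growth, with anything below 10 considered active.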 Calls of active or inactive are those of the source.

This assay concerns MDA-MB-468 breast. The experiment in a line: NCI-60 one-dose screen, 48 h (100 = growth as untreated, 0 = no growth, -100 = all killed). The following applies: 10 µM unless noted.
Take `NC1=C(C/C(N)=N\O)C(c2ccccc2Cl)c2c(ccc3ccccc23)O1` (stereo not given): the growth is 61.6% (inactive).

As for `CCn1c2ccccc2c2cc(C(O)c3cccc4ncccc34)ccc21` (stereo not given), the growth is 14.2% (inactive). Next, `O=C(O)c1ccc(-n2cc(/C=N/Nc3ccc(F)cc3)c(-c3cc4ccccc4oc3=O)n2)cc1`: 119% (inactive); `COc1c(O)cc2c(c1CC=C(C)C)OC(=O)c1c(cc(O)c(CC=C(C)C)c1O)O2`: 27.9% (inactive). Under `CCN(CC)CCOc1ccc(/C(=C(\C)c2ccc(F)c(OC)c2)c2ccc(Cl)cc2)cc1` stands -15.7% (active); under `c1ccc(-c2nn(-c3ccccc3)[n+](-c3ccccc3-c3ccccc3)n2)cc1`, -38.6% (active); under `Cc1cc(C)n(C(=O)c2nn(-c3ccc(Cl)cc3)cc2O)n1`, 64.6% (inactive). As to `O=C(CSc1nc2ccccc2c(=O)n1-c1ccc(Cl)cc1)N/N=C/c1ccc(N2CCCCC2)cc1`, the growth is 79.5% (inactive). Regarding `COc1ccc(-c2cn(-c3cccc(C(=O)/C=C/c4cc(OC)c(OC)c(OC)c4)c3)c(=O)[nH]2)cc1OC`, the growth is 98.1% (inactive). Next, `O=C(Nc1ccc(Nc2ccncc2)cc1)c1ccc(Nc2ccnc3ccc([N+](=O)[O-])cc23)cc1[N+](=O)[O-]`: 21.7% (inactive). With `Cc1cc2c(-c3nc4ccccn4c3NC3CCCCC3)c(O)c(O)cc2c(O)c1-c1c(C)cc2c(-c3nc4ccccn4c3NC3CCCCC3)c(O)c(O)cc2c1O`, the growth was 13.9% (inactive). Next, `CCN(CC)c1nc(SCc2ccccc2Cl)ncc1C`: 69.6% (inactive); `Cc1c2ccccc2nc2cc3c(cc12)[C@H]1CC[C@]2(C)C(=O)CC[C@H]2[C@@H]1CC3`: 91.3% (inactive). Consider `Cn1cc(-c2cc3c(Nc4ccc(CC(=O)Nc5cc(C(C)(C)C)on5)cc4)ncnc3[nH]2)cn1`, for which the growth was -74.3% (active) and -62.1% (active). Next, `COC(=O)C1(C)CCC[C@]2(C)[C@H]3C[C@H]4C(C(C)C)=C[C@]3(CC[C@@H]12)[C@H]1[C@@H]4[C@@H](OCC#CCN2CCOCC2)CC[C@@H]1OCC#CCN1CCOCC1` (stereo not given in full): 80% (inactive). As for `Cc1[nH]n(-c2ccccc2)c2nc3nncc3c(-c3ccc(Cl)cc3)c12`, the growth was 95.1% (inactive). Next, `CC(=O)Nc1cc2c3c(cccc3c1)-c1ccccc1-2`: 108% (inactive). Next, `O=C(Nc1cccc(-n2cc(-c3ccncc3)c(-c3ccc(O)c(Cl)c3)n2)c1)Nc1ccc(Cl)c(C(F)(F)F)c1`: 10% (inactive); `CN1CCN(C(=O)OCc2nc3c(N4CCOCC4)nc(Cl)nc3n2C)CC1`: -69.4% (active); `CCC(=O)Oc1ccc(/C(=C(\C)c2ccccc2)c2ccc(OCCN(CC)CC)cc2)cc1`: 82.4% (inactive). Next, `C=C(C)[C@@H]1CC[C@]2(C(=O)N3CCNCC3)CC[C@]3(C)[C@H](CC[C@@H]4[C@@](C)(CCC(=O)N5CCNCC5)[C@H](C(=C)C)CC[C@]43C)[C@@H]12`: 49.5% (inactive). Take `CN(C)c1ccc(/C=C\C2=[N+](C)c3ccccc3C2(C)C)cc1`: the growth was 11% (inactive).

Turning to `CCOC(=O)c1cn2ncnc(Oc3ccc(NC(=O)NCCN4CCOCC4)c(Cl)c3)c2c1C`, the growth is 85.1% (inactive). With `C/C(=C\C(=O)c1ccc(Cl)cc1)c1ccc(Cl)cc1`, the growth is 5.65% (active). Turning to `COc1ccc2c(c1)[nH]c(=O)c1c3cc(OC)c(OC)cc3cn21`, the growth is 11.4% (inactive).

Regarding `Oc1ccc(CSc2nnc(-c3ccc(Cl)cc3)o2)c2cccnc12`, the growth was 26.3% (inactive). Under `CCOc1ccc(C2N(c3cc(OC)c(OC)c(OC)c3)C(=O)C2(F)F)cc1` (stereo not given) stands 34.9% (inactive); under `C#CCOC(=O)Nc1ccccc1`, 117% (inactive); under `S=C(Nc1ccc(-c2nc(N3CCOCC3)c3cccn3n2)cc1)Nc1cccnc1`, 34.8% (inactive). Next, `N#Cc1ccc(-c2csc(Nc3ccc4nc5n(c(=O)c4c3)CCC5)n2)cc1`: 105% (inactive); `Cc1ccc(S(=O)(=O)/C(=C\c2ccc(Cl)cc2)C(=O)c2ccccc2)cc1`: 105% (inactive). For the compound `Cc1cc(C)n(C(=O)c2sc(=S)n(-c3ccccc3)c2N=Nc2c(N)n[nH]c2N)n1`, the growth was 112% (inactive). With `COc1ccc2c(c1)c(-c1nc(N)nnc1-c1c[nH]c3ccccc13)cn2C`, the growth is -9.57% (active). Under `CN(C)c1ccc(/C=C(\C#N)c2cc3ccccc3n2C)cc1` stands 31.8% (inactive).

Turning to `COc1cc(C(=O)N/N=C/c2cccc([N+](=O)[O-])c2)cc(OC)c1OC`, the growth is 6.95% (active).
